# Assay results taken from PMC4336329 (PLoS ONE, 2015).
# Out of some 310,000 compounds screened, about 14,000 (4.5%) showed an effect of 50% or more. The effect is printed as a negative number. The entries come from a sample that favours strong results as a whole.
# Molecular target: human ether-à-go-go-related gene (hERG) potassium channel (human, UniProt Q12809)
# Test: primary screen, population patch clamp on CHO cells stably expressing hERG; higher = less effect of the substance
# 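Further: peak tail current of the secondary pulse compared with the same well before compound.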
# Sequence of human ether-à-go-go-related gene (hERG) potassium channel (Q12809 whole entry, looked up): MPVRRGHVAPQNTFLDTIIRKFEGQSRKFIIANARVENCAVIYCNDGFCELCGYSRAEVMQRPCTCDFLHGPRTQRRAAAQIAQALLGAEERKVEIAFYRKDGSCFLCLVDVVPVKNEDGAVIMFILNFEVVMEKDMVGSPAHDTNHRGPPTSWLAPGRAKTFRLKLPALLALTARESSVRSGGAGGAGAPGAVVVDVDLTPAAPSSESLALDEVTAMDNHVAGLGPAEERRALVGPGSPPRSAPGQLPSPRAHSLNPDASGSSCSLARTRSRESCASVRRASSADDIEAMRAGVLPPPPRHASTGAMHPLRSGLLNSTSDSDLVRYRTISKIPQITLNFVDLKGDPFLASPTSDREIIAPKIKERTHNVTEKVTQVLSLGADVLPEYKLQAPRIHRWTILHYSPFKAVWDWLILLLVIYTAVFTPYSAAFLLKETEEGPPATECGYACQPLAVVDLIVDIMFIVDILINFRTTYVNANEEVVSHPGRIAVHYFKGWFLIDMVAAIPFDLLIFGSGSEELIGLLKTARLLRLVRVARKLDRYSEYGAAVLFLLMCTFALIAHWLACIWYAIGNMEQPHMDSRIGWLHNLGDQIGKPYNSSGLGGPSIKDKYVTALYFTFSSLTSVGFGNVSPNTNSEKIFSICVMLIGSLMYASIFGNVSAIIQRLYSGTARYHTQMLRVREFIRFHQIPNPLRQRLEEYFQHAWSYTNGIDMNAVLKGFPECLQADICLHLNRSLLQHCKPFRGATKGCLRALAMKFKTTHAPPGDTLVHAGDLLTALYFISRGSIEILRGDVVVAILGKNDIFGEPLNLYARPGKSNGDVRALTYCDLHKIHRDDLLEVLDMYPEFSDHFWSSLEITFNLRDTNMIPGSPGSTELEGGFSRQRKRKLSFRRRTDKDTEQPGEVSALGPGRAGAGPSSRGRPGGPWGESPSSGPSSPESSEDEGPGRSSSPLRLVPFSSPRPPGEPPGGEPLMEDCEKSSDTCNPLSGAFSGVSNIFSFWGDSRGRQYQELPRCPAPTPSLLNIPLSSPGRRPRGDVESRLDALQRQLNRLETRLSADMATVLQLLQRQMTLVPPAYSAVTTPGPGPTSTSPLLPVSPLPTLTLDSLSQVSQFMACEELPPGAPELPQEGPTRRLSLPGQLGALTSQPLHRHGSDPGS
row,SMILES,"hERG current change (%, negative = inhibition) at 10uM"
1,COc1ccc(-c2nnc3ccc(SCC(=O)N4CCCC4)nn23)cc1,-15.2%
2,O=S1(=O)CCO[C@H]2Cc3ccccc3[C@H]2N1Cc1cccc(Cl)c1,-28.4%
3,COc1ccccc1CN1CCCC(N2CCN(c3ccccc3OC)CC2)C1 (centres unmarked),-11.9%
4,O=C(CSc1nc(=O)n(CCCN2CCOCC2)c2c1CCCC2)Nc1ccc(F)c(F)c1,-58%
5,COc1ccc(CCN2CC(C(=O)NCCCn3nc(C)cc3C)CCC2=O)cc1 (centres unmarked),-23.3%
6,COc1ccc(Cl)cc1C(=O)NCCCN1CCOCC1,9.16%
7,CCNC(=O)/C(C#N)=C/c1c(N2CCOCC2)nc2ccccn2c1=O,-4.68%
8,COc1ccc(-n2nc3c(c2NC(=O)c2ccc(Br)cc2)CS(=O)C3)cc1 (centres unmarked),-50.8%
9,CCN(CC(=O)Nc1ccc(OC)cc1)C(=O)c1cc2c(s1)CCCCC2,16.3%
10,COc1ccc2[nH]c(=O)c(CN(CC3CCCO3)C(=S)Nc3cccc(C)c3)cc2c1 (centres unmarked),16.3%
11,CCN(CC)S(=O)(=O)c1cccc(-c2nnc(SCC#N)n2Cc2ccccc2)c1,-25.5%
12,CC1(C)CC(=O)C2=C(C1)Nc1ccccc1N=C2.Cl,-8.52%
13,COCc1cc(C)nc(SCC(=O)Nc2cccc(C)c2)c1C#N,14.2%
14,C/C=C/c1cc(CN2CCN(c3ccccc3)CC2)c(O)c(OC)c1,-32%
15,COc1cccc(CN2CCN(Cc3c(C)nn(C(C)C)c3C)CC2CCO)c1 (centres unmarked),-2.68%
16,COc1cc(OC)c(OC)cc1CNC(=O)c1ccc(S(=O)(=O)N2CC(C)OC(C)C2)cc1 (centres unmarked),-11%
17,O=C1NC(=O)/C(=C\c2cn(CC(=O)N3CCOCC3)c3ccccc23)S1,11.7%
18,COc1ccc(C(=O)Nc2c3c(nn2-c2cccc(Cl)c2)CS(=O)C3)cc1 (centres unmarked),-25.6%
19,O=C(Nc1nc(-c2ccc(F)cc2)cs1)c1cnccn1,-0.514%
20,O=C(Nc1nccs1)c1cccc(NC(=O)C(F)(F)F)c1,-5.07%
21,Cc1cc(C)cc(NC(=O)C2C3C=CC4(O3)C2C(=O)N(CCN2CCCCC2)C4C(=O)NC2CCCCC2)c1 (centres unmarked),-40.3%

row,SMILES,"hERG current change (%, negative = inhibition) at 10uM"
1,CC1=C(C(=O)Nc2ccccc2)C(c2ccco2)C(C#N)=C(SCC(=O)Nc2cccc(C)c2C)N1 (centres unmarked),17.9%
2,CCOc1ccc(N2C(=O)CC(N3CCN(C(=O)c4ccco4)CC3)C2=O)cc1 (centres unmarked),-9.91%
3,COc1cccc(C(=O)C2CCCN(Cc3cccc(-n4cccn4)c3)C2)c1 (centres unmarked),-64.5%
4,NC(=O)CNC(=O)C1CCN(S(=O)(=O)c2ccc(-n3cnnn3)cc2)CC1,-41.4%
5,CC(C)=Cc1oc2ccc([N+](=O)[O-])cc2c1N1CC(C)OC(C)C1 (centres unmarked),18.7%
6,Cc1nc2c3ccccc3nc(NNC(=O)CCC(=O)N3CCN(c4ccccc4)CC3)n2n1,-28.5%
7,O=C(CCCN1C(=O)c2cccnc2Oc2ccc(Cl)cc21)N1CCCCC1,-9.27%
8,O=C(CCN1C(=O)c2ccccc2C1=O)N1CCN(C(=O)c2ccccc2)CC1,0.00878%
9,O=C(CSC1=NS(=O)(=O)c2ccccc2N1)c1ccccc1,-8.85%
10,O=c1cc2c(nn1Cc1ccc(Cl)cc1)-c1ccccc1CC2,-13.6%
11,O=C(N/N=C\c1cc(Br)c(Br)o1)c1cncc(Br)c1,7.62%
12,COc1ccc(/C=C(/NC(=O)c2ccco2)C(=O)NCCc2ccccc2)cc1,-52.6%
13,COC(=O)C1=C(N)Oc2cc(C)n(CC3CCCO3)c(=O)c2C1c1ccc(Cl)c(Cl)c1 (centres unmarked),3.95%
14,CCOc1cccc2cc(C(=O)NCc3cccnc3)c(=O)oc12,-1.94%
15,COc1cccc(C(=O)NC(=S)Nc2ccc3[nH]c(=O)[nH]c3c2)c1,-70.3%
16,Cl.c1ccc(CNc2nc(N3CCN(Cc4ccccc4)CC3)nc3ccccc23)cc1,-65.9%
17,CN1CCN(C(=S)c2ccc(Cl)cc2)CC1,3.39%
18,CCOC(=O)C(CC)Sc1nc2c(c(=O)[nH]c(=O)n2C)n1CCc1ccccc1 (centres unmarked),-67.8%
19,Cc1ccc(NS(=O)(=O)c2ccc(C(=O)N3CC(C)CC(C)C3)cc2)cc1 (centres unmarked),-58.7%
20,CNC(=O)CNC(=O)Nc1ccc(Cl)c(Cl)c1,9.11%
21,CC(C)c1ccc(S(=O)(=O)N(C)C2(C)CCS(=O)(=O)C2)cc1 (centres unmarked),-46.9%

row,SMILES,"hERG current change (%, negative = inhibition) at 10uM"
1,CC1(C)CC(=O)c2cc(C(=O)NC3CCSC3=O)c(=O)n(-c3ccccc3)c2C1 (centres unmarked),-0.214%
2,Cc1cc(N/N=C/c2ccccc2)nc(N)n1,-14.5%
3,CCc1noc(C)c1C(=O)OC(C)C(=O)Nc1ccccc1OC (centres unmarked),-12.8%
4,O=C(CCS(=O)(=O)c1cc(Br)cc2c1N(C(=O)C1CC1)CC2)NCC1CCCO1 (centres unmarked),10.8%
5,COc1ccc(S(=O)(=O)N2CCC(C(=O)NCc3ccco3)CC2)cc1,-25.4%
6,Cc1ccc(CN2CCN(Cc3ccc(C)s3)CC2CCO)cc1 (centres unmarked),-73.3%
7,O=C(NCCc1ccccc1)C1CCN(C(=O)c2ccc(F)cc2)CC1,-2.25%
8,CCCCN(C)C(=O)c1oc2ccc(S(=O)(=O)N3CCCCCC3)cc2c1C,-15.9%
9,COc1ccc(C(=O)/C=C/C(=O)N(Cc2ccccc2)C(C(=O)NC2CCCCC2)c2ccncc2)c(O)c1 (centres unmarked),-19.3%
10,N#CCc1nn(-c2ccccc2)c(N)c1C#N,5.46%
11,C=CCNC(=S)NNC(=O)c1ccncc1,1.85%
12,CCOc1ccc(/C=C2\SC(=S)N(NC(=O)c3ccncc3)C2=O)cc1OC,16.9%
13,Cc1cc(C)n2nc(C(=O)OCC(=O)N3CC(C)CC(C)C3)nc2n1 (centres unmarked),15.4%
14,CCCCN(C)C(=S)Nc1ccc2nc(N3CCN(CC)CC3)cc(C)c2c1,-78.9%
15,O=C(c1coc(=O)c2ccccc12)N1CCN(Cc2ccccc2)CC1,-51.2%
16,COC(=O)C1=C(C(=O)OC)C(c2ccc(OC)c(OC)c2)c2sc(=O)[nH]c2S1 (centres unmarked),-54.8%
17,CC(=O)N1c2ccc(S(=O)(=O)NCC3CCC(C(=O)NCc4ccc(C)o4)CC3)cc2CC1C (centres unmarked),-3.13%
18,O=C(CNS(=O)(=O)c1ccc(Br)cc1)N1CCN(c2ccc(F)cc2)CC1,-56.5%
19,COC(=O)Cc1[nH]n(-c2nc3ccccc3s2)c(=O)c1C(C)=Nc1ccc(C)cc1,5.94%
20,Cc1ccc(S(=O)(=O)NCC(=O)N2CCN(c3ccc(F)cc3)CC2)cc1,-10.2%
21,Cc1[nH]c2c(C(F)(F)F)cccc2c1CCN.Cl,-1.49%

row,SMILES,"hERG current change (%, negative = inhibition) at 10uM"
1,CC(Sc1nncn1C)C(=O)Nc1ccccc1-c1ccccc1 (centres unmarked),8.27%
2,O=C(CCN1C(=O)/C(=C/c2cccc(Br)c2)SC1=S)NNC(=O)c1cccnc1,6.24%
3,Cc1cccc(OCc2nnc(SCC(=O)O)n2Cc2ccccc2)c1,28.1%
4,COc1cccc(-c2onc3ccc(C(=O)/C=C/N(C)C)cc23)c1,-31.4%
5,O=C(Oc1ccc2c3c(c(=O)oc2c1)CCC3)c1ccco1,-1.09%
6,Oc1ccccc1C1=Nc2ccccc2N=C(c2ccco2)C1,-12.7%
7,Cc1ccc(C(=O)OCCOc2cccc(Cl)c2)cc1S(=O)(=O)N1CCOCC1,-12.2%
8,CC(=O)c1ccc(OCC(O)CN2CCC(C)CC2)cc1.Cl (centres unmarked),-31.6%
9,CCN1CCCC1CNC(=O)c1cc(OC)c(OC)c(OC)c1 (centres unmarked),12.8%
10,CC[n+]1c(/C=C/c2ccc(OC)c(OC)c2)ccc2ccccc21.[I-],23.5%
11,COc1ccc(CCNC(=O)C(=O)NCC2CCCO2)cc1 (centres unmarked),-0.535%
12,Cc1ccc(Cl)cc1N1CCN(Cc2nnnn2Cc2ccco2)CC1,-37.9%
13,Cc1ccc(C(C)C)c(OC(=O)/C=C/c2ccccc2)c1,9.52%
14,COC(=O)c1ccc2c(=O)n(CCN3CCOCC3)c(SCC(=O)Nc3cccc(OC)c3)nc2c1,-37.9%
15,CCCCCOc1ccc(CSCCNC(=S)Nc2ccccc2)cc1,-5.94%
16,CCN(CC)CCNC(=O)c1c(C)n(-c2ccccc2)c2cc(Br)c(OC)cc12,-51.5%
17,COC(=O)CSc1nnc(-c2ccco2)n1Cc1ccco1,-26.8%
18,O=C(c1ccccn1)C1CCCN(Cc2nc(Cc3cccc(F)c3)no2)C1 (centres unmarked),-5.63%
19,Nc1ccc(-n2cnc3cc([N+](=O)[O-])ccc32)cc1,1.35%
20,O=C(Nc1c[nH]c(=O)[nH]c1=O)c1ccc([N+](=O)[O-])cc1,10%
